Source: article PMC7819943, “Rice protein-binding microarrays: a tool to detect cis-acting elements near promoter regions in rice”
The full ranking holds about 35,000 sequences; the median of “fluorescence intensity (a.u.)” is about 10,000, and the highest 2% start at about 52,000. This is one part of a sample in which the highest values are shown more often than they occur.

target: T1, OsWOX13 (Oryza sativa, UniProt Q5QMM3 1-267); assay: protein-binding microarray (RPBM); PBS, 2% BSA, 51.3 ng/ul salmon testes DNA, 50 uM zinc acetate, 200 nM TF, 25 C, 1 h; high values mean tight binding; conditions: protein: recombinant; tags: N-terminal polyhistidine and DsRed monomer fusion (pET32a); label: CyDye5-dUTP incorporated in the synthesized complementary strand; 3' TTTTT single-stranded linker to array surface; dsDNA, one strand shown
T1 sequence: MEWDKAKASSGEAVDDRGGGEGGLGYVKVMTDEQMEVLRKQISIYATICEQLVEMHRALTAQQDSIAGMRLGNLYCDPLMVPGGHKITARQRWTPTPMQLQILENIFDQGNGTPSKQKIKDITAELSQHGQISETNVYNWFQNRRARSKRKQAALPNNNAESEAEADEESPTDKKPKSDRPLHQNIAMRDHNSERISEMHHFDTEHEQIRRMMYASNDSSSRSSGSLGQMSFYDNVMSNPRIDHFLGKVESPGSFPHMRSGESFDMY
Outline: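 Transcription factors were each fused at the N-terminus to a polyhistidine tag plus DsRed and expressed in E. coli BL21-CodonPlus before Ni–NTA purification. Binding to a double-stranded custom Agilent array was carried out with 200 nM protein at 25 °C for 1 h in PBS, 2% BSA, salmon testes DNA and 50 µM zinc acetate. The binding signal is per-feature fluorescence intensity, in arbitrary units, on an Axon 4000B scanner.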

| Sequence | binding signal |
| --- | --- |
| CAGTTGATTGGCCGACGTTATGATATGGTAGCTGAATTAGCGGAGTCACCTAGTGCAG | 44100 fluorescence intensity (a.u.) |
| TTAAATTTAAATTTAAATTTAATTTTGAGATTTCTTTTCACGGAGTCACCTAGTGCAG | 55700 fluorescence intensity (a.u.) |
| AATATGATTGCTTTGTGGGTGTATGGTTCATTTTCAATGGCGGAGTCACCTAGTGCAG | 47700 fluorescence intensity (a.u.) |
| GGGAGTAATTGAATATGCCTTTTGGGCTGCCATCTGCCCACGGAGTCACCTAGTGCAG | 26800 fluorescence intensity (a.u.) |
| GTTTAATTAAAATCCACCAACAATGACAATTTAATAGGTGCGGAGTCACCTAGTGCAG | 32300 fluorescence intensity (a.u.) |
| GTTTTAAATTAATATATCTCGCGGAATATTAGAGCAAACGCGGAGTCACCTAGTGCAG | 12600 fluorescence intensity (a.u.) |
| TCCAATTTACTAATTACCACTTTATACGTACAATTATTGACGGAGTCACCTAGTGCAG | 23500 fluorescence intensity (a.u.) |
| GATAATTCTTATGTTACTGACTAATATGATAGTACTGAGTCGGAGTCACCTAGTGCAG | 5770 fluorescence intensity (a.u.) |
| GTACAGTGTACTTGATTGAGTTGACAGTCATACTCTACTACGGAGTCACCTAGTGCAG | 18500 fluorescence intensity (a.u.) |
| GTTCGATTGAGATAGCTCTTAACATCAGTGACTTCTAGCCCGGAGTCACCTAGTGCAG | 3800 fluorescence intensity (a.u.) |
| CAAAATCAATCAATCAATCCAGCCCTGCCCTCCTTTCGGTCGGAGTCACCTAGTGCAG | 57900 fluorescence intensity (a.u.) |
| GCCACTAAATTAATCCGGTGATTGATCATGTGTGGAAGCACGGAGTCACCTAGTGCAG | 54200 fluorescence intensity (a.u.) |
| GATTAATTAGATTTAATAAATTCATCTCGCAGTTTACAGGCGGAGTCACCTAGTGCAG | 62200 fluorescence intensity (a.u.) |
| GCTATAAAATTGACTATAATTGATTTGGAGCCGGTAGTTGCGGAGTCACCTAGTGCAG | 63600 fluorescence intensity (a.u.) |
| GCTCCTAACCAATCAGCGCACCCATCGTCCCAAAATCCCCCGGAGTCACCTAGTGCAG | 8480 fluorescence intensity (a.u.) |
| GCCGGTGATTGGCGTGGCGTGGCGTGGCGTGGCGCGGTGTCGGAGTCACCTAGTGCAG | 52600 fluorescence intensity (a.u.) |
| ACTAATTTCATAACTCTCCTGGAAACCGTGAGATGAATCTCGGAGTCACCTAGTGCAG | 6360 fluorescence intensity (a.u.) |
| AAAATTAAATGCGATCAATCAGAGCCGTCCATATCTCTGCCGGAGTCACCTAGTGCAG | 33400 fluorescence intensity (a.u.) |
| GCCTGATTATCCATTGTTCATCCTGCCATATTGATTTCAGCGGAGTCACCTAGTGCAG | 30300 fluorescence intensity (a.u.) |
| CTAATTACGTCATGATTTGACAATGTGGTGTGGTGCTACACGGAGTCACCTAGTGCAG | 37500 fluorescence intensity (a.u.) |
| TTAAATTGGATCTGATTGATTTGTTTAAGGAAACCACCGGCGGAGTCACCTAGTGCAG | 54600 fluorescence intensity (a.u.) |

| Sequence | binding signal |
| --- | --- |
| AATTAATCATGCGTTAATGGACCGTTCCGTTTTCCGTGTTCGGAGTCACCTAGTGCAG | 20900 fluorescence intensity (a.u.) |
| CTGGTTCTTGATTATTATTAGGATTAGTTTGTTCCTTTGTCGGAGTCACCTAGTGCAG | 16900 fluorescence intensity (a.u.) |
| CAGCTGTTCTAATGATTTGAGATATATCAAACTTGTCAAACGGAGTCACCTAGTGCAG | 3250 fluorescence intensity (a.u.) |
| CCAAGATGAATTGGAACTTTGCACACCAACCAAATAGGGGCGGAGTCACCTAGTGCAG | 3580 fluorescence intensity (a.u.) |
| TTTTCCATCACATTAACCTGTCATACACACAAAACTTTTCCGGAGTCACCTAGTGCAG | 4820 fluorescence intensity (a.u.) |
| ATTCATATAATTTGTATCACCTCAATAATAATTGGTATCACGGAGTCACCTAGTGCAG | 14700 fluorescence intensity (a.u.) |
| ATGTTCCTGATTACCCGGTTAGTAAAATTTGAATCGTACTCGGAGTCACCTAGTGCAG | 10600 fluorescence intensity (a.u.) |
| GTACAATTTTCATAATTTGCATAAATCGAAAAGAAAAGTGCGGAGTCACCTAGTGCAG | 12400 fluorescence intensity (a.u.) |
| CAACTAAACTTTTAATTTTAGCATAAACTAAACAGACCCACGGAGTCACCTAGTGCAG | 5430 fluorescence intensity (a.u.) |
| AAACTTCATTTAGTAGATTGATTTTCTTAACCGAATATAGCGGAGTCACCTAGTGCAG | 9560 fluorescence intensity (a.u.) |
| TCCTTGCTAACAAATCAACCAATTTGTCCATTCCCTATGTCGGAGTCACCTAGTGCAG | 3440 fluorescence intensity (a.u.) |
| CCCCAAATCCCACTCCAATCACCACCGCTTCTTCTCCTCCCGGAGTCACCTAGTGCAG | 6580 fluorescence intensity (a.u.) |
| TCTTAATAATTATTTCTTAATTAATTCTGTGCTAATTGTGCGGAGTCACCTAGTGCAG | 54300 fluorescence intensity (a.u.) |
| AGTAGTTAATTGGATTGGGCCGGGCCCACCGGCCCACGGCCGGAGTCACCTAGTGCAG | 30300 fluorescence intensity (a.u.) |
| GTTTGATTGCTTAATTAATTTCCAAATGCGCAATCATGCACGGAGTCACCTAGTGCAG | 64800 fluorescence intensity (a.u.) |
| GAAATTATTTGAAATTTTGACTGATTTTGAATGAATTTGACGGAGTCACCTAGTGCAG | 15200 fluorescence intensity (a.u.) |
| TCCACTTGGGTGATTAGAATCTGTCTTCCCTGTTTTAAGCCGGAGTCACCTAGTGCAG | 7670 fluorescence intensity (a.u.) |
| AGTATAATTATGTTTAGAATGGATTAATTGTAATGTAAAGCGGAGTCACCTAGTGCAG | 38600 fluorescence intensity (a.u.) |
| CGCTAAAATTAAAAGTTTGATTGAAATTAGAACGATGTAACGGAGTCACCTAGTGCAG | 30300 fluorescence intensity (a.u.) |
| GTTAATTGATTAGCAAAAGGTACTATACATATATTCTTTTCGGAGTCACCTAGTGCAG | 33800 fluorescence intensity (a.u.) |
| AGAAATTGATTCGTCGAGGATATTGATCTATTAGTAAATGCGGAGTCACCTAGTGCAG | 36700 fluorescence intensity (a.u.) |
